PABP FP inh – blocks human PABP binding to poly(A) RNA; P11940; fluorescence polarization; inhibition, % at 35 µM; 1% of 290,000 active; AID 2014;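 note: calls also rest on retests at 20 µM and on dose response follow-up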
ALR inh – blocks human ALR sulfhydryl oxidase activity | P55789 | purified ALR, DTT oxidation, H2O2 HRP-luminol luminescence | inhibition, % (no concentration beside the values) | 3.8% of 290,000 active;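 active = mean replicate inhibition above about 79%, with every replicate also reaching it, limit read from the data; inconclusive = only one of the two criteria met; inactive = mean below limit and not every replicate reaching it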
Target sequence (P55789 whole entry, looked up): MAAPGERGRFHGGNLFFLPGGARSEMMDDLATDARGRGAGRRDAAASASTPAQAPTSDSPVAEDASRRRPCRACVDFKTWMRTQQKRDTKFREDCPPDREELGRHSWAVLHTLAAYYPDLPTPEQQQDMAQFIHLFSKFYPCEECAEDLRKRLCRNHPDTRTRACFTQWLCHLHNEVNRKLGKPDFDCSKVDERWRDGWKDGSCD
eIF4H FP inh – inhibitors of RNA binding by human eIF4H. eIF4H fluorescence polarization binding assay. inhibition, % at 35 µM. 0.94% of 290,000 active. AID 2012;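 note: calls also rest on retests at 20 µM and on dose response follow-up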
Efflux pump inh – antifungal efflux pump inhibition, Nile Red retention; S. cerevisiae Candida pump triplex; inhibition, % at 10 µM; 0.44% of 330,000 active; AID 485275;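 active = plate passing quality check with inhibition over a set limit, or well fluorescence over plate mean plus 4 SD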;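 note: Nile Red retained in pooled yeast measured as flow cytometry median fluorescence; higher means more Nile Red kept so more efflux inhibition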
SUMO HTRF inh – inhibitors of human SUMOylation (UBC9); HTRF SUMOylation assay, SAE1/SAE2 + UBC9, in vitro; inhibition, % at 35 µM; 0.36% of 290,000 active; AID 2006; in the data active = inhibition above about 50%, passing the limit was not always enough; inconclusive = no clear call, values can overlap the other calls
Target sequence (P63279 whole entry, looked up): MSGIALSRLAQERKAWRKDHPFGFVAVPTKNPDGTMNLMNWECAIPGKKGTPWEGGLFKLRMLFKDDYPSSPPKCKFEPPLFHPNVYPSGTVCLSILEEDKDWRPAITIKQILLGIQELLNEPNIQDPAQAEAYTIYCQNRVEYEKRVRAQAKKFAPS
PABP1 MLLE inh – inhibitors of microRNA-mediated deadenylation, human PABP1 MLLE binding | P11940 | inhibition, % at 20 µM | AID 588489 | GST-MLLE / FITC-PAM2 fluorescence polarization | 0.36% of 360,000 active; in the data active = inhibition above about 35%, passing the limit was not always enough
Large screens that a line does not name were inactive. Most compounds without a hit are left out; they make up all but 4.7% or so of the library. Unless noted, the rule behind the calls is not given here.

O=c1c2ccccc2sc2nc(CCl)nn12	none (no result: PABP FP inh, ALR inh, eIF4H FP inh, Efflux pump inh, SUMO HTRF inh)
Cc1cccc(N2CCN(C(=O)c3ccc(NC4=NC5CS(=O)(=O)CC5S4)cc3)CC2C)c1 (stereo not given)	none (no result: PABP FP inh, eIF4H FP inh, SUMO HTRF inh)
COc1ccc(-c2noc(-c3csc([C@@H]4O[C@H](CO)[C@H](O)[C@H](O)[C@H]4O)n3)n2)cc1OC	none (no result: PABP FP inh, ALR inh, eIF4H FP inh, Efflux pump inh, SUMO HTRF inh)
Cc1ccc(/C=N/NC(=O)C(O)c2ccccc2)o1 (stereo not given)	none
Nc1cc2c(cc1C(=O)c1ccccc1)OCCO2	ALR inh 98
Cc1nc2ccc(NC(=O)NCc3ccco3)cc2s1	SUMO HTRF inh 67
CC1(C(=O)NC(=S)N(CCC#N)c2ccccc2)CC1(Cl)Cl (stereo not given)	PABP1 MLLE inh 47.3 (no result: ALR inh)
C[C@@H]1CN([C@@H](C)CO)C(=O)c2cccc(NC(=O)c3nc4ccccc4s3)c2O[C@@H]1CN(C)CC1CC1	none (no result: PABP FP inh, ALR inh, eIF4H FP inh, SUMO HTRF inh)
CC(c1nnc(SCC(=O)Nc2cccnc2Cl)n1Cc1ccccc1)N(C)C (stereo not given)	ALR inh 86.8
COc1ccc2[nH]c(=S)[nH]c2c1	ALR inh 98
CN1C(=O)c2ccc(N3CCCC3)cc2C1=O	PABP FP inh 77.6, eIF4H FP inh 71.5
O=C(O)c1ccc(-n2c(O)c(C=C3N=c4ccccc4=N3)sc2=S)cc1	ALR inh 99
NS(=O)(=O)c1ccc(N=Nc2c[nH]c(=O)c(O)c2)cc1	PABP FP inh 32.8, ALR inh 89.5, eIF4H FP inh 53.9, SUMO HTRF inh inconclusive
Cc1cccc(C)c1NC(=O)Nc1cccs1	none
CC(=O)Nc1cc(OC(C)=O)c2nonc2c1OC(C)=O	SUMO HTRF inh 101.0
S=c1nc(-c2cc(Cl)ccc2Cl)[nH][nH]1	none
CCOc1cc(/C=N/Nc2nc(N3CCCC3)nc(N3CCCC3)n2)ccc1O	ALR inh 98.8
Cc1ccc(CSCC(=O)Nc2ccc(N3CCOCC3)cc2N2CCOCC2)cc1	ALR inh 98.4 (no result: PABP FP inh, eIF4H FP inh, SUMO HTRF inh)
Cc1cc(Br)ccc1NC(=O)CNC(=O)CN(C)C1CCS(=O)(=O)C1 (stereo not given)	none (no result: PABP FP inh, ALR inh, eIF4H FP inh, Efflux pump inh, SUMO HTRF inh)
Cc1ccc(NC2=CC(=O)CC(C)(C)C2)c(N)c1	PABP FP inh 78.7, eIF4H FP inh 82.5
CC(=O)N1CCN(c2ccc(NCc3cccs3)cc2)CC1	ALR inh 98.8
O=C(COC(=O)CCc1c[nH]c(=O)[nH]1)Nc1ccccc1	PABP1 MLLE inh 53.1
CC(=O)N1CCc2c(sc(NC(=O)c3cccc(N4C(=O)CCC4=O)c3)c2C(N)=O)C1	PABP FP inh 1.5
CCOC(=O)N1CCN(C(=O)CSCc2ccccc2Cl)CC1	ALR inh 99.0
CCn1cc(CN2CCC(n3nccc3NC(=O)c3ccc(OC)cc3)CC2)cn1	none
NC(=S)Nc1cccc(-c2n[nH]c(=S)o2)c1	none (no result: ALR inh)
COc1ccccc1NS(=O)(=O)c1cc(C(=O)Nc2ccc(S(=O)(=O)Nc3onc(C)c3C)cc2)ccc1C	none (no result: PABP FP inh, ALR inh, eIF4H FP inh, Efflux pump inh, SUMO HTRF inh)
CSCCC(=O)N1CCCC(N(C)CCc2ccccc2)C1 (stereo not given)	none (no result: ALR inh)
CC1(C(=O)NS(=O)(=O)c2cccc(Cl)c2)CCN1C(=O)C1CCCCC1 (stereo not given)	none (no result: PABP FP inh, ALR inh, eIF4H FP inh, Efflux pump inh, SUMO HTRF inh)
O=c1c2ccccc2nc(SCc2ccccc2)n1Cc1ccco1	none
O=C(CCCN1C(=O)c2ccccc2C1=O)Nc1nnc(C2CC2)s1	PABP FP inh 59, eIF4H FP inh active
CCSc1nc2sccc2c(=O)n1-c1ccccc1	none
C[C@H]1CN=C(N(C)C)N1CCC1CCCCC1	none (no result: PABP FP inh, eIF4H FP inh, SUMO HTRF inh)
O=C(OCc1nnc(-c2ccccc2)o1)c1cc(S(=O)(=O)N2CCOCC2)ccc1F	none (no result: PABP FP inh, eIF4H FP inh, SUMO HTRF inh)
Brc1ccc(-c2nc3ncccn3c2NC2CCCCC2)o1	ALR inh 98.7
Cc1cc(=O)n2cc(-c3ccccc3)nc2[nH]1	ALR inh 87
CCN(CC)c1ccc(/C=C2\NC(=O)NC2=O)cc1	ALR inh 99
CCOc1cc(/C=N/n2cnnc2)ccc1O	ALR inh 99
CCCOP(=O)(c1ccc(N(C)C)cc1)C(O)c1ccc(Br)cc1 (stereo not given)	none
COc1cc(/C=C2\SC(=S)N(NC(=O)c3ccccc3OC)C2=O)ccc1O	none
CC1C/C(=N/Nc2nc3ccccc3[nH]2)CC(C)(C)C1 (stereo not given)	ALR inh 99
COc1ccc(N2CCN(C(=O)CSc3nnnn3C3CC3)CC2)cc1	ALR inh 86.6 (no result: PABP FP inh, eIF4H FP inh, SUMO HTRF inh)
Cc1cc(C)c2c(N)c(C(=O)NC3CCCC3)sc2n1	PABP FP inh 77, eIF4H FP inh active
O=C(CNC(=O)C1CCCCC1)OCC(=O)c1cccc(Cl)c1	none (no result: PABP FP inh, ALR inh, eIF4H FP inh, SUMO HTRF inh)
O=C(CCN1C(=O)c2cccc([N+](=O)[O-])c2C1=O)NC1CCCCCC1	none (no result: PABP FP inh, eIF4H FP inh, SUMO HTRF inh)
CCN(CC)S(=O)(=O)c1ccc(NC(=O)c2ccc(OCC3CCCO3)cc2)cc1 (stereo not given)	none (no result: PABP FP inh, eIF4H FP inh, SUMO HTRF inh)
O=C(Nc1cccnc1)C1CCN(S(=O)(=O)c2ccc(Cl)cc2)CC1	none
O=C(Nc1ccccc1N1CCCC1)c1cc(=O)[nH]c2ccccc12	none (no result: PABP FP inh, ALR inh, eIF4H FP inh, Efflux pump inh, SUMO HTRF inh)
CCC(=O)Nc1nc(C)c(-c2csc(Nc3cccc(C(=O)O)c3)n2)s1	ALR inh 87.5
CN(C)c1cccc(/C=C(\C#N)c2ccccc2)c1	ALR inh 99.1
O=C(O)c1cccc2c1C(=O)c1ccccc1C2=O	none
O=C(CNC(=O)c1ccccc1F)N/N=C/c1ccc2c(c1)OCO2	none
COCCNC(=S)N1CCC2CC1c1c(Cl)cccc12 (stereo not given)	none (no result: PABP FP inh, ALR inh, eIF4H FP inh, Efflux pump inh, SUMO HTRF inh)
COc1ccccc1Oc1c(C)oc2c(CN3CCN(C)CC3)c(O)ccc2c1=O	SUMO HTRF inh 52.0 (no result: PABP1 MLLE inh)
COc1ccc(/C=N/N=C(\N)c2nonc2N)cc1OC	none
O=c1[nH]c2cc3ccccc3cc2nc1C(F)(F)F	PABP1 MLLE inh 41.4
CC(=O)Nc1cccc(Oc2nc(NCCN(C)C)nc3ccsc23)c1	none (no result: PABP FP inh, ALR inh, eIF4H FP inh, Efflux pump inh, SUMO HTRF inh)
CCCn1nc(NS(=O)(=O)c2cccc3nonc23)c2cc3cccc(C)c3nc21	ALR inh 97

Screening results deposited in PubChem BioAssay by several laboratories.
